Reference: PubChem BioAssay AID651598 (Sanford-Burnham Center for Chemical Genomics, 2012)
Several values for one entry are separate records, joined by “and”; a condition that tells them apart may be missing. Equal entries are not always repeated.

Biological target: C-X-C chemokine receptor type 6 (Homo sapiens) (UniProt O00574)
Assay: APJ beta-arrestin recruitment blockade alongside CXCR6 – cell-based, DiscoveRx, panel, CHO-K1, counter-screen for CXCR6 antagonist project, SAR follow-up (AID 651598)
Conditions: CHO-K1 PathHunter beta-arrestin luminescence, antagonist mode; run 1, at 80 µM (top of the series)

Sequence of C-X-C chemokine receptor type 6 (Homo sapiens) (O00574 whole entry, looked up): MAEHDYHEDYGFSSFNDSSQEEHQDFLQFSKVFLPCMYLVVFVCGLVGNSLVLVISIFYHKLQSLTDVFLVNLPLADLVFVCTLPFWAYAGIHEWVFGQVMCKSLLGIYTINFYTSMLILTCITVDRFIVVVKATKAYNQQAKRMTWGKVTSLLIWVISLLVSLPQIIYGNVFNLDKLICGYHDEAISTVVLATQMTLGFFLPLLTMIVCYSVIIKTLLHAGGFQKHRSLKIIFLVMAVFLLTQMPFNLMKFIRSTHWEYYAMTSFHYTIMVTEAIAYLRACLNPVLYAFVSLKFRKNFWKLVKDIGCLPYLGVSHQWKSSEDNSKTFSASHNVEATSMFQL

Row | Compound | inhibition
1 | COc1cc(C(=O)NC2CCN(CC(=O)Nc3ccccc3)CC2)cc(OC)c1OC | 4.26%
2 | COc1cc(C(=O)NC2CC3CCC(C2)N3CC(=O)Nc2ccccc2)cc(OC)c1OC (stereo not drawn) | 59.5% and 13.9%
3 | COc1cc(C(=O)NC2CC3CCCC(C2)N3CC(=O)Nc2ccccc2)cc(OC)c1OC (stereo not drawn) | 89.3% and 49.6% and 26.4%
